Inconclusive results are not listed. Some structures have more than one record in an assay (separate samples or runs), and their calls can disagree. Activity calls are given as the source filed them. Calls come from the whole dose curve; as a rule, active = well fitted cell-killing curve with a large enough effect in the repeat runs; inconclusive = weak or mixed curves; inactive = no such curve, though single readings can be large or run the other way.
Assay: qHTS assay to identify small molecule agonists of the peroxisome proliferator-activated receptor delta (PPARd) signaling pathway - cell viability counter screen (AID 743211); note: nearly all actives have a fitted effect of over 55% in size
Settings: PPARd-bla HEK293H viability, CellTiter-Glo luminescence, 17 h; series mostly up to 62.6 µM; activity change, negative = cytotoxicity: at the top concentration
Excerpt: U.S. Tox21 Program National Center for Advancing Translational Sciences [NCATS] NIH Chemical Genomics Center [NCGC] U.S. Environmental Protection Agency [EPA] National Institutes of Environmental Health Sciences [NIEHS] National Toxicology Program [NTP] U.S. Food and Drug Administration [FDA] Tox21 Assay Overview: The peroxisome proliferator-activated receptors (PPARs) are lipid-activated transcription factors of the nuclear receptor superfamily with three distinct subtypes namely PPAR alpha, PPAR delta (PPARd) and PPAR gamma. All these subtypes heterodimerizes with Retinoid X receptor (RXR) and have different physiological functions. […] To identify the compounds that activate PPAR-delta signaling, GeneBLAzer PPAR delta UAS-bla HEK293H cell line (Invitrogen, Carlsbad, CA, USA) containing a beta-lactamase reporter gene under the control of an Upstream Activator Sequence (UAS) was used to screen the Tox21 compound library. The cytotoxicity of the Tox21 compound library against the PPARd-bla cell line was tested in parallel by measuring the cell viability using CellTiter-Glo assay (Promega, Madison, WI) in the same wells.
Tox21 Assay Protocol Summary: PPARd-bla cells were dispensed at 3000 cells/6uL/well in 1536-well black wall/clear bottom plates using a Multidrop Combi (Thermo Fisher Scientific, Waltham, MA) dispenser. After the assay plates were incubated at 37 C and 5% CO2 for 5 h, 23 nL of compounds dissolved in DMSO, positive controls or DMSO only was transferred to the assay plate by a Pintool station (Kalypsys, San Diego, CA). The assay plates were incubated at 37C for 17 h. After 1 uL of LiveBLAzerTM B/G FRET substrate was added using a Bioraptr Flying Reagent Dispenser (FRD) workstation (Beckman Coulter, Indianapolis, IN, USA), the plates were incubated at room temperature for 2 h, and fluorescence intensity was measured by an Envision plate reader (PerkinElmer, Shelton, CT). For cell viability readout that measures cytotoxicity, 3 ul/well of CellTiter-Glo reagent was added into the assay plates using a Bioraptr FRD. After 30 min incubation at room temperature, the luminescence intensity in the plates was measured using a ViewLux plate reader (PerkinElmer).
% is set by controls: 0 for no effect and ±100 for the full control effect; potency is the fitted concentration of half-maximal effect.

SMILES | Potency | activity change, negative = cytotoxicity
CCCCCCCCOc1ccccc1C(=O)Nc1ccc(C(=O)OCC[N+](C)(CC)CC)cc1 | 26.6 µM (active) | 
CC1=C(C(=O)OC(C)C)C(c2cccc([N+](=O)[O-])c2)C(C(=O)OC2CN(C(c3ccccc3)c3ccccc3)C2)=C(N)N1 (stereo not given) | 11.9 µM (active) | 
Cc1cccc2c1cc1ccc3cccc4ccc2c1c34 |  | 1.13% [at 81.1 µM] (inactive)
C/C=C(\C)C(=O)OCc1ccccc1 |  | -9.5% (inactive)
O=C(OCC1CO1)C1CCCCC1C(=O)OCC1CO1 (stereo not given) |  | -0.0307% (inactive)
[Cl][Au]([Cl])[Cl] | 3.09 µM (active) | 
CCCCN1C(=O)[C@@H]([C@H](O)C2CCCCC2)NC(=O)C12CCN(Cc1ccc(Oc3ccc(C(=O)O)cc3)cc1)CC2 |  | -15.9% (inactive)
O=C(OCC(COC(=O)c1ccccc1)(COC(=O)c1ccccc1)COC(=O)c1ccccc1)c1ccccc1 |  | 1.25% (inactive)
CCC1OCC(COc2ccc(Oc3ccccc3)cc2)O1 (stereo not given) |  | -10.2% (inactive)
CCCCCCCCCCCCc1ccc(O)cc1 | 24.5 µM (active) | 
O=C1c2ccccc2Cc2ccccc21 |  | -3.31% [at 81.1 µM] (inactive)
CCCCCOC(=O)CCCC |  | 1.3% (inactive)
COCCCC/C(=N\OCCN)c1ccc(C(F)(F)F)cc1 | 23.7 µM (active) | 
Cc1cc(C2CCCCC2)n(O)c(=O)c1 | 5.31 µM (active) | 
Cc1c(C)c2c(c(C)c1OC(=O)CCC(=O)O)CC[C@@](C)(CCC[C@H](C)CCC[C@H](C)CCCC(C)C)O2 |  | -6.51% [at 81.1 µM] (inactive)
O=c1[nH]sc2ccccc12 | 17.4 µM (active) | 
CCCCCCCCCCCC[N+](C)(C)CCCCCCCCCCCC | 17.4 µM (active) | 
CCCN(CCC)C(=O)C(CCC(=O)OCCCN1CCN(CCOC(=O)Cc2c(C)n(C(=O)c3ccc(Cl)cc3)c3ccc(OC)cc23)CC1)NC(=O)c1ccccc1 (stereo not given) | 23.7 µM (active) | 
CNC(=O)c1ccccc1 |  | 6.24% (inactive)
Cc1cc(O)c(C(C)(C)C)cc1Sc1cc(C(C)(C)C)c(O)cc1C | 3.88 µM (active) | 

SMILES | Potency | activity change, negative = cytotoxicity
N#CC1(c2ccc(F)cc2)CCC(=O)CC1 |  | 7.48% (inactive)
Cc1cc(CCN2CCN(c3nsc4ccccc34)CC2)cc2c1NC(=O)CC2(C)C | 21.9 µM (active) | 
CCN(C(=O)N(CC)c1ccccc1)c1ccccc1 |  | -18.9% (inactive)
CC(C)(C)c1ccc(C(=O)O)cc1 |  | -0.427% (inactive)
COc1ccc(CN2CCN(C(c3ccc(F)cc3)c3ccc(F)cc3)CC2)c(OC)c1OC | 29.8 µM (active) | 
O=C1CCCCCN1SSN1CCCCCC1=O |  | -18.4% (inactive)
O=S1(=O)CC(Cl)(Cl)C(Cl)(Cl)C1 | 3.09 µM (active) | 
C[n+]1cc2c3c(ccc2c2ccc4cc5c(cc4c21)OCO5)OCO3 | 1.46 µM (active) | 
COc1cccc2c1C(=O)c1c(O)c3c(c(O)c1C2=O)C[C@@](O)(C(=O)CO)C[C@@H]3O[C@H]1C[C@H](N)[C@H](O[C@@H]2CCCCO2)[C@H](C)O1 |  | -24.9% (inactive)
CCCCCCCCCCCCCC[P+](CCCC)(CCCC)CCCC (tested in a mixture with another compound) |  | 1.06% [at 81.1 µM] (inactive)
NC(=O)NS(=O)(=O)c1ccc(N)cc1 |  | 4.1% (inactive)
C=CC(=O)OCCn1c(=O)n(CCOC(=O)C=C)c(=O)n(CCOC(=O)C=C)c1=O | 19.5 µM (active) | 
Nc1ccc(N)c2ccccc12 | 15.5 µM (active) | 
CN1CCC(Nc2ncc3ncnc(Nc4ccc(F)c(Cl)c4)c3n2)CC1 | 23.7 µM (active) | 
CCc1cc(SCc2sc(-c3ccc(C(F)(F)F)cc3)nc2CN2CCN(c3ccc(OC)cc3)CC2)ccc1OCC(=O)O | 7.76 µM (active) | 
CCOc1nc2cccc(C(=O)OC(C)OC(=O)OC3CCCCC3)c2n1Cc1ccc(-c2ccccc2-c2nn[nH]n2)cc1 (stereo not given) | 17.4 µM (active) | 
Clc1ccc(C(Cn2ccnc2)OCc2ccc(Sc3ccccc3)cc2)c(Cl)c1 (stereo not given) | 29.8 µM (active) | 
Cc1ccc(O)c(C(C)(C)C)c1 | 21.8 µM (active) and inactive | 
CCOC(=O)c1nc(C(Cl)(Cl)Cl)n(-c2ccc(Cl)cc2Cl)n1 | 54.9 µM (active) | 
ON=C1CCCC1 |  | -0.327% [at 81.1 µM] (inactive)

— PubChem BioAssay (Tox21)
